Tau FP inhib – tau fibrillization inhibition (FP); P10636; K18 P301L tau heparin fibrillization, Alexa594 FP, 6 h; Potency, µM (titrated, usually from 57.7 µM), inactives show at the top dose activity, negative = inhibition, usual class: inhibitors; actives 0.39% (n = 280,000); further: potency means the concentration at half of the fitted maximal effect; nearly all actives have a fitted effect of over 55% in size
Target sequence (P10636 561-689 P618L limits assumed): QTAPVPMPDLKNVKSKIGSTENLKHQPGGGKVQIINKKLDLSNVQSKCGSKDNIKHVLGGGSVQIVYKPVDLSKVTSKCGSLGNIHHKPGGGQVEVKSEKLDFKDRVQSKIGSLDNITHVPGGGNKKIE
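FP of Alexa 594-tau after heparin (20 uM) induction. Substrate: human K18 P301L, 15 uM unlabeled, 0.24 uM labeled. Buffer 100 mM sodium acetate pH 7. 6 hr, 37 C.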
PNC assembly inh – blocks assembly of the perinucleolar compartment; PC3M PTB-GFP, PNC prevalence imaging, 16 h; stronger effect = lower value; activity change (PNC), negative = inhibition, % at 10 µM; actives 3.1% (n = 140,000);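 active means readout at or below -70, meaning at least 70% loss of cells showing the perinucleolar compartment, a nuclear body marking cancer cells; inconclusive means readout between -30 and a set limit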;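 further: plate controls were DMSO wells for no effect and camptothecin positive control wells for full effect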
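Compounds are pinned in duplicate onto adhered PC3M cells stably expressing GFP-tagged PTB and incubated 16 h at 37 C. Cells are then fixed, nuclei stained with Hoechst, and PNC-positive cells counted.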
Tau ThT inhib – inhibitors of human tau fibril formation, thioflavin T binding. recombinant tau K18 P301L, heparin-induced fibrillization, ThT fluorescence. Potency, µM (doses to about 57.4 µM), inactives show at the top dose activity, negative = inhibition, hits mostly inhibitors. actives 2.1% (n = 270,000); further: potency means the concentration at half of the fitted maximal effect; nearly all actives have a fitted effect of over 55% in size
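Aggregation was driven by heparin (20 uM final) acting on recombinant tau […] bearing P301L in 100 mM sodium acetate pH 7; fibrils were detected with Thioflavin T.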
Tau fluor cs – counter-screen for tau fibril formation inhibitors; Potency, µM (doses to about 57.7 µM), for the others: at the top dose activity change, negative = decrease; actives 0.93% (n = 280,000); tau K18 P301L (four-repeat tau fragment) Alexa594 fluorescence, heparin fibrillization; further: potency means the concentration at half of the fitted maximal effect; nearly all actives have a fitted effect of over 55% in size
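Human K18 P301L tau (15 uM unlabeled plus 0.24 uM Alexa 594-labeled, final) in 100 mM sodium acetate pH 7 was mixed with compound and 20 uM heparin and incubated 6 hr at 37 C.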
TexasRed fluor – Texas Red fluorescence interference in TRb-SRC2 counter-screen; actives 0.29% (n = 280,000); AID 1479; Potency, µM (highest dose often 106 µM), for inactives: at the highest dose fluorescence change, negative = quenching; TRb/SRC2 Texas Red total fluorescence interference; active means well fitted curve in either direction with a large enough effect; inconclusive means small, poorly fitted or top-dose-only effect; further: potency means the concentration at half of the fitted maximal effect
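Flags fluorescent or light-absorbing compounds by total fluorescence, S + 2P, at 555 nm excitation and 632 nm emission. Mixture: 20 nM Texas Red SRC2 peptide, 0.6 uM human TRb LBD, 1 uM T3, 5% DMSO; compound exposure 5 h at ambient temperature.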
TRb-SRC2 inh – TRbeta-SRC2 interaction inhibition | P10828 | TRbeta-SRC2 peptide binding, fluorescence polarization; receptor liganded with 1 µM T3 | Potency, µM (titrated, usually from 106 µM), inactives show at the highest dose activity change, negative = inhibition, usual class: inhibitors | actives 0.065% (n = 280,000) | AID 1469;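 further: potency means the concentration at half of the fitted maximal effect; plate controls were bound peptide for no effect and peptide without receptor for full effect; nearly all actives have a fitted effect of over 50% in size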
Target sequence (P10828 whole entry, looked up): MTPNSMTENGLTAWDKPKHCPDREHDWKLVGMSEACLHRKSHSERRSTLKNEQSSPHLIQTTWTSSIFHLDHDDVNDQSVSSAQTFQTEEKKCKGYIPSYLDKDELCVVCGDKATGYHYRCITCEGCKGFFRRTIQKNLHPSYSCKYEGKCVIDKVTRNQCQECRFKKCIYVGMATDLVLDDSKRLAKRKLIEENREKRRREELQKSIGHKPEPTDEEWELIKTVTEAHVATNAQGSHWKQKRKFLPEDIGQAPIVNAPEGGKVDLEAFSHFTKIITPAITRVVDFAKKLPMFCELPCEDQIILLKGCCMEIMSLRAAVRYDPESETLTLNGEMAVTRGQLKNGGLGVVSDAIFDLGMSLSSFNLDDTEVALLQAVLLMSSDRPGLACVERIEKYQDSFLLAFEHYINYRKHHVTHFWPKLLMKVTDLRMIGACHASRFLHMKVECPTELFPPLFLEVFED
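Compounds were added to 0.6 uM TRb ligand-binding domain and 20 nM Texas Red-labeled SRC2 peptide in Tris buffer containing 1 uM T3, incubated 5 hr at ambient temperature, then read by fluorescence polarization.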
* marks the source's active call; other numbers are inactive results; [ ] = another dose, or the depositor's remark. Only some compounds are listed: those with a hit (about 4.6% of all), similar ones and a draw of the others. Unless noted, the call rests on the fitted dose curve; in most records, active means well fitted curve in the direction sought with a large enough effect; inconclusive means small, poorly fitted or top-dose-only effect, or another doubt; inactive means no such curve, though single readings can be large; an effect the other way counts as inactive or inconclusive. Unless noted, on the % scale 0 is the no-effect control and ±100 the full control effect.

What do the screens show for `O=C(CCc1ccccc1O)N/N=C/c1ccc(Sc2cccc3cccnc23)o1`?
Tau FP inhib: inconclusive; PNC assembly inh: inconclusive; Tau ThT inhib: -10%; Tau fluor cs: 14µM*[quencher]; TexasRed fluor: -1%; TRb-SRC2 inh: 3%

Results for CC1CN(C(=O)CSc2nc(-c3ccccc3)cs2)CC(C)O1 (stereo not drawn) ?
Tau FP inhib: -1%; PNC assembly inh: 16; Tau ThT inhib: -19%; Tau fluor cs: -9%; TexasRed fluor: -2%; TRb-SRC2 inh: 5%

Results for Cc1ccc(OCC(=O)Nc2ccc(F)cc2)c([N+](=O)[O-])n1 ?
Tau FP inhib: 1%; Tau ThT inhib: 3%; Tau fluor cs: 3%; TexasRed fluor: -1%; TRb-SRC2 inh: -6%

Results for CCOc1ccccc1Nc1nc(-c2sc(NC(=O)c3ccccc3)nc2C)cs1 ?
Tau FP inhib: 3%; PNC assembly inh: 25; Tau ThT inhib: inconclusive; Tau fluor cs: inconclusive; TexasRed fluor: 2%; TRb-SRC2 inh: -2%

How did Cc1ccc(N2CCCn3c2cc(C)c(C#N)c3=O)cc1Cl do in these assays?
Tau FP inhib: 13%; PNC assembly inh: -1; Tau ThT inhib: 5%; Tau fluor cs: -3%; TexasRed fluor: -6%; TRb-SRC2 inh: 5%

Results for CCSc1cnn(-c2ccccc2)c(=O)c1SCC ?
Tau FP inhib: inconclusive; PNC assembly inh: 61; Tau ThT inhib: -11%; Tau fluor cs: -9%; TexasRed fluor: 0%; TRb-SRC2 inh: -15%

Results for O=C(CNC(=O)c1ccccc1F)N/N=C/c1cn[nH]c1-c1ccccc1 ?
Tau FP inhib: 5%; PNC assembly inh: -2; Tau ThT inhib: 5%; Tau fluor cs: 2%; TexasRed fluor: 6%; TRb-SRC2 inh: -8%

How did Cc1nc2ccc(C(=O)Nc3cccc([N+](=O)[O-])c3)cc2s1 do in these assays?
Tau FP inhib: -8%; Tau ThT inhib: inconclusive; Tau fluor cs: inconclusive; TexasRed fluor: 2%; TRb-SRC2 inh: -1%

What do the screens show for `N#C/C(=C\c1ccc(O)c([N+](=O)[O-])c1)c1nc2ccccc2s1`?
Tau FP inhib: -1%; Tau ThT inhib: 2.2µM*; Tau fluor cs: inconclusive; TexasRed fluor: -26%; TRb-SRC2 inh: 12%

What do the screens show for `COc1cc(Cl)c(C)cc1NC(=O)CSc1ccc(C)cc1`?
Tau FP inhib: 4%; PNC assembly inh: 16; Tau ThT inhib: inconclusive; Tau fluor cs: -29%; TexasRed fluor: 1%; TRb-SRC2 inh: -2%

Results for CC(=O)N1CCN(c2ccc(S(=O)(=O)NCCN(C(C)C)C(C)C)cc2[N+](=O)[O-])CC1 ?
Tau FP inhib: -1%; PNC assembly inh: -105*; Tau ThT inhib: -3%; Tau fluor cs: 8%; TexasRed fluor: 0%[53 µM]; TRb-SRC2 inh: -1%[53 µM]

How did N#CC1=C(N)C2=CCCC[C@H]2[C@H](c2ccc(Br)cc2)C1(C#N)C#N do in these assays?
Tau FP inhib: inconclusive; PNC assembly inh: 31; Tau ThT inhib: 14µM*; Tau fluor cs: inconclusive; TexasRed fluor: 5%; TRb-SRC2 inh: -4%

How did CCCCCCCC(=O)NNC(=O)Cc1ccccc1 do in these assays?
Tau FP inhib: 4%; PNC assembly inh: -1; Tau ThT inhib: 4%; Tau fluor cs: 5%; TexasRed fluor: 2%; TRb-SRC2 inh: -23%

How did COc1ccc(-c2noc(CSc3nnc(-c4ccncc4)n3-c3ccc(C)cc3)n2)cc1 do in these assays?
Tau FP inhib: -3%; Tau ThT inhib: inconclusive; Tau fluor cs: -20%; TexasRed fluor: -19%; TRb-SRC2 inh: 7%

Results for C=CCc1cc(C(=O)N2CCCCC2)ccc1O ?
Tau FP inhib: 15%; PNC assembly inh: -81*; Tau ThT inhib: 0%; Tau fluor cs: 4%; TexasRed fluor: -5%; TRb-SRC2 inh: -6%

What do the screens show for `Cc1ccc(NC(=O)CCC(=O)NNS(=O)(=O)c2ccccc2)cc1C`?
Tau FP inhib: -2%; PNC assembly inh: -24; Tau ThT inhib: -12%; Tau fluor cs: -15%; TexasRed fluor: 1%; TRb-SRC2 inh: 4%

Results for CCOc1ccccc1NC(=S)N1CCC(NC(=O)c2ccco2)CC1 ?
Tau FP inhib: -4%; Tau ThT inhib: -8%; Tau fluor cs: -7%; TexasRed fluor: 1%[53 µM]; TRb-SRC2 inh: 3%[53 µM]

Results for Cc1ccccc1OCc1nc(-c2ccc(NC(=O)c3ccco3)cc2)no1 ?
Tau FP inhib: inconclusive; PNC assembly inh: -100*; Tau ThT inhib: inconclusive; Tau fluor cs: inconclusive; TexasRed fluor: -2%; TRb-SRC2 inh: -5%

Results for O=C(Cc1ccc(Nc2nc3ccc(Br)cc3[nH]2)cc1)NCCc1cccs1 ?
Tau FP inhib: inconclusive; PNC assembly inh: 11; Tau ThT inhib: inconclusive; Tau fluor cs: 16µM*[quencher]; TexasRed fluor: 0%; TRb-SRC2 inh: 14%

Results for CCN(CC)c1ccc(NC(=O)c2cc(OC)cc(OC)c2)c(C)c1 ?
Tau FP inhib: 9%; PNC assembly inh: -89*; Tau ThT inhib: inconclusive; Tau fluor cs: -19%; TexasRed fluor: 1%; TRb-SRC2 inh: 4%

How did Cc1ccc(-c2nc(N/N=C/c3ccncc3)c3ccccc3n2)cc1 do in these assays?
Tau FP inhib: -13%; PNC assembly inh: -83*; Tau ThT inhib: inconclusive; Tau fluor cs: inconclusive; TexasRed fluor: 9%; TRb-SRC2 inh: 0%

How did CCCS(=O)(=O)N1CCN(Cc2ccccc2OCC)CC1 do in these assays?
Tau FP inhib: 7%; PNC assembly inh: -85*; Tau ThT inhib: 1%; Tau fluor cs: 1%; TexasRed fluor: -1%; TRb-SRC2 inh: -20%

How did CN(C)S(=O)(=O)c1cccc(NC(=S)Nc2ccc(Cl)cc2Cl)c1 do in these assays?
Tau FP inhib: -15%; PNC assembly inh: inconclusive; Tau ThT inhib: -13%; Tau fluor cs: -30%; TexasRed fluor: 2%; TRb-SRC2 inh: 2%

What do the screens show for `CCOC(=O)N1CCN(c2c(-c3ccc(C)cc3)c(=O)c2=O)CC1`?
Tau FP inhib: 7%; PNC assembly inh: -100*; Tau ThT inhib: 0%; Tau fluor cs: 3%; TexasRed fluor: -6%; TRb-SRC2 inh: -3%

What do the screens show for `CC(=O)OCCNc1cc(N2CCN(C)CC2)c2noc3c2c1C(=O)c1ccccc1-3`?
Tau FP inhib: inconclusive; PNC assembly inh: -93*; Tau ThT inhib: 28µM*; Tau fluor cs: inconclusive; TexasRed fluor: 50µM*[fluorescent]; TRb-SRC2 inh: 45µM*

What do the screens show for `C/C(=N\Nc1ccc(S(N)(=O)=O)cc1[N+](=O)[O-])c1ccco1`?
Tau FP inhib: -4%; Tau ThT inhib: 5µM*; Tau fluor cs: inconclusive; TexasRed fluor: -4%; TRb-SRC2 inh: -5%

Source: PubChem (National Center for Advancing Translational Sciences (NCATS))
